Bioassay records as filed in PubChem.
An excerpt weighted towards active compounds, which were near 4.1% of everything screened.
PRMT1 FP inh: PRMT1 (human) inhibition, primary screen; Q99873; recombinant PRMT1, activity-based probe fluorescence polarization; inhibition, % at 2.79 µM; 370,000 tested, 1.3% active; AID 652257;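 active means inhibition above about 21% made by adding two undisclosed values, limit read from the data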
LEDGF integ inh: blocks HIV-1 LEDGF/p75-dependent DNA integration | TR-FRET IN-LEDGF/p75 DNA integration, Eu/Cy5 | AID 743269 | 370,000 tested, 0.64% active | inhibition, % at 3.7 µM;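 active means inhibition above the screen-wide mean plus 3 SD, cut at about 13% in these data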;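 further: signal is the Cy5 over europium emission ratio at 671 and 618 nm; 0% = plate median of compound wells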
ABHD5-PLIN5 inh: inhibitors of human ABHD5-perilipin-5 interaction. inhibition, % at 4 µM. Split G. princeps luciferase complementation, luminescence, 4 h. 360,000 tested, 0.78% active;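 active means inhibition above the mean inhibition across every tested compound plus 3 SD, cut at about 22% in these data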;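 further: 0% = DMSO only wells and the 100% control is not disclosed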
MBD2 inh: inhibitors of human MBD2 binding to methylated oligonucleotide; Q9UBB5; TR-FRET; inhibition, % at 4.4 µM; 370,000 tested, 0.31% active; AID 686964; in the data active means inhibition above about 13%
rCAG RNA binder: molecules binding r(CAG) RNA repeats; inhibition, % at 3 µM; 370,000 tested, 1.3% active; r(CAG) RNA repeat, TO-PRO-1 dye displacement fluorescence;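 active means inhibition above the plate cutoff, the mean of all test compounds on that plate plus 3 SD, cut at about 35% in these data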;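 further: 0% = DMSO alone and 100% = 100 µM mitoxantrone as full dye displacement; higher means more dye released from RNA so lower well fluorescence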
UHRF1 MBD2 ctr: UHRF1 methyl-DNA binding inhibition; Q96T88; inhibition, % at 4.4 µM; AID 687016; UHRF1 binding to methylated oligo, TR-FRET; 370,000 tested, 0.75% active; in the data active means inhibition above about 21%;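 further: UHRF1 SRA domain binding a hemimethylated CpG hairpin DNA probe; 0% = median of test compound wells and 100% = reference inhibitor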
Target sequence (Q96T88 whole entry, looked up, the tested form may be a part): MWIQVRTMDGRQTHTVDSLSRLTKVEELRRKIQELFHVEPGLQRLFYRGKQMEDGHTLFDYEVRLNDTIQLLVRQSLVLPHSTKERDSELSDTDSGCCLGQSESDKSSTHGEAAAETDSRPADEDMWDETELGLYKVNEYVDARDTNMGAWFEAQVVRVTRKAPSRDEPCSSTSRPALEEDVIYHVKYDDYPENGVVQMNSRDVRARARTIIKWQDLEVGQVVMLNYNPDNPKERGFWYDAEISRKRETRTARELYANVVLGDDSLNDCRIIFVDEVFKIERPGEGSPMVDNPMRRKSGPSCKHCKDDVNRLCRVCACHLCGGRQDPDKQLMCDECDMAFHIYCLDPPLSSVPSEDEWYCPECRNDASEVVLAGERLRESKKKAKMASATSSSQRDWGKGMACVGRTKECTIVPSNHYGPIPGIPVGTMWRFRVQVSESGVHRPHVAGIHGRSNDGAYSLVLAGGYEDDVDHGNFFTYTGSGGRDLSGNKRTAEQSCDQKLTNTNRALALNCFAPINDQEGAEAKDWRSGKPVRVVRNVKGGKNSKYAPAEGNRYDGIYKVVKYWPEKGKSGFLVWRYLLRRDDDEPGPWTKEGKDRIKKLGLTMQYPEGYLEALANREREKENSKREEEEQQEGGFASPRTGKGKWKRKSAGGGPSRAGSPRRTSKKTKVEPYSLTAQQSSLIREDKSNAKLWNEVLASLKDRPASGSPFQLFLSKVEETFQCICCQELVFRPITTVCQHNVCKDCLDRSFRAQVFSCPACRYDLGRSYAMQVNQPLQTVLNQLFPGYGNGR
ABHD5 PLIN5 conf: confirmation of human ABHD5-PLIN5 interaction inhibitors. 2,200 tested, 67% active. biochemical ABHD5-PLIN5 interaction, luminescence. AID 651612. inhibition, % at 4 µM. shares compounds with ABHD5-PLIN5 inh; in the data active means inhibition above about 23%;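 further: 0% = DMSO vehicle wells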
HNF4 split-luc: active in HNF4 split-luciferase counter-screen for ABHD5-PLIN5 inhibitors. shares compounds with ABHD5-PLIN5 inh. HNF4 dimerization, luminescence, biochemical. inhibition, % at 4 µM. 2,200 tested, 77% active;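 active means mean inhibition across replicate wells exceeding the computed hit threshold, cut at about 13% in these data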;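 further: light from luciferase halves that rejoin when HNF4 fusion proteins dimerize; 0% = DMSO only wells and the 100% control is not given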
Numbers without * were called inactive; nt = not tested or not shown; ! = a repeat was not active.

SMILES	PRMT1 FP inh	LEDGF integ inh	ABHD5-PLIN5 inh	MBD2 inh	rCAG RNA binder	UHRF1 MBD2 ctr	ABHD5 PLIN5 conf	HNF4 split-luc
CCCc1nc2sc3ccccc3c(=O)c2c(=O)n1Cc1ccccc1	-4.8	-1.0	-9.9	0.8	1.2	-3.5	nt	nt
CC(C)(C)OC(=O)NCc1cc(F)ccc1/C=C/S(=O)(=O)NCc1ccc(F)cc1	3.7	-5.3	nt	-1.3	-0.5	-1.1	nt	nt
COc1ccccc1N1CCNC(C)C1=O (configuration not stated)	-1.2	-2.9	57.2*	1.5	2.4	-1.8	7.3	14.7*
COc1ccc(CN2C[C@H](COCc3ccccc3)Oc3cccc(Oc4ccc(C(C)C)cc4)c3S2(=O)=O)cc1	2.5	-4.1	nt	-1.9	5.6	-1.1	nt	nt
Cn1cnc([N+](=O)[O-])c1S(=O)(=O)c1cccc(Cl)c1	14.4	-2.6	60.7*	0.4	-2.9	12.3	64.0*	93.5*
O=C(NCCc1ccccc1)OCc1cn(Cc2ccccc2C(F)(F)F)nn1	-0.3	-3.3	nt	-3.0	-2.4	0.5	nt	nt
Cc1ccccc1CS(=O)(=O)c1ncc(Cl)c(C(=O)Nc2ccc(F)cc2)n1	17.1	-1.4	77.5*	-7.8	1.0	-1.5	88.7*	90.2*
COc1ccccc1C(=O)N1CCC2CCN(C(=O)OC(C)(C)C)C2C1 (configuration not stated)	-6.3	7.9	nt	-3.7	1.4	0.1	nt	nt
COC(=O)[C@]12C[C@H](CC(=O)N3CCCCC3)C(=O)N(CCC3=CCCCC3)C1=C[C@H](COCc1ccccc1)O[C@@H]2C	0.5	-1.5	nt	2.7	3.0	0.8	nt	nt
CCCCCN1CCCCC(NC(=O)Cc2ccccc2)C1=O (configuration not stated)	-1.3	-0.1	nt	0.7	29.0	-1.4	nt	nt
C=CCC(Nc1ccccc1)C12C=CC(O1)C(C(=O)OC)=C2C(=O)OC (configuration not stated)	0.3	0.5	26.2*	-5.1	-2.9	-3.9	85.6*	89.5*
O=C(NC1(C(F)(F)F)N=C(c2ccccc2)NC1=O)c1ccccc1 (configuration not stated)	-1.2	0.0	-0.4	3.4	-0.6	-3.9	nt	nt
O=c1c2ccccc2sc2nc(C3CCCCC3)n(Cc3ccco3)c(=O)c12	17.9	0.1	26.4*	5.5	5.5	6.3	36.5*	42.6*
CCn1cc(CN2CCCC(C(=O)Nc3cccc(-c4cc5ccccc5[nH]4)c3)C2)c(C)n1 (configuration not stated)	0.5	3.0	31.1*	4.3	4.7	0.6	10.9	3.9
COc1ccc(/C=N/n2c(-c3cccs3)n[nH]c2=S)cc1	11.0	-0.5	-13.1	-1.9	23.0	-4.0	nt	nt
Cc1ccc2nc(-c3ccco3)c(Cc3ccccc3)n2c1	19.4	-1.6	38.1*	-5.3	3.4	7.4	6.8	9.7
CCOc1ccc(N)c(SSc2cc(OCC)ccc2N)c1	86.0*	-0.6	72.8*	8.3	12.3	6.0	81.5*	96.6*
O=C(N/N=C/C=C/c1ccc([N+](=O)[O-])cc1)C1COc2ccccc2O1 (configuration not stated)	-0.8	-0.1	3.1	-1.7	6.3	-3.2	nt	nt
O=C(CC(Nc1ccc(F)cc1)C(=O)O)c1ccccc1 (configuration not stated)	17.7	-0.7	42.6*	-3.2	0.8	-1.2	38.0*	89.5*
COc1cc(/C=C/C(=O)c2ccc3c(c2)OCCO3)cc(Br)c1OCC(=O)N(C)C	-0.3	-0.4	39.8*	1.5	7.4	-2.5	73.6*	72.8*
CC(C)c1nnc(NC(=O)CCS(=O)(=O)c2nc(-c3cccs3)cc(C(F)(F)F)n2)s1	7.6	-0.3	37.0*	-1.7	-2.8	2.5	76.2*	88.8*
Cc1noc(/C=C/c2cccnc2)c1[N+](=O)[O-]	-1.5	2.5	36.6*	0.5	-1.8	-0.7	47.5*	33.5*
Cc1c(CCC(=O)N[C@@H](CC(C)C)C(=O)O)c(=O)oc2cc3oc4c(c3cc12)CCCC4	2.7	-2.1	3.0	4.6	29.2	0.5	nt	nt
CC1=CC2=NC(=O)/C(=C\c3ccc(-c4cccc(Cl)c4)o3)C(=N)N2O1	-3.9	-1.8	2.9	-2.4	4.8	1.3	nt	nt
COc1ccc(OCc2cn(CC(=O)c3ccc(O)cc3)nn2)cc1	5.4	6.4	23.6*	12.3	6.0	21.8*	60.1*	30.2*
SMILES	PRMT1 FP inh	LEDGF integ inh	ABHD5-PLIN5 inh	MBD2 inh	rCAG RNA binder	UHRF1 MBD2 ctr	ABHD5 PLIN5 conf	HNF4 split-luc
CN(C)c1ccc(C=c2c3ccccc3n3c2c2ccccc2[n+]3C)cc1	1.0	-12.1	15.1	1.4	18.1	1.7	nt	nt
CC(C)(C)c1ccc(C(=O)NCc2nnc(SCC(=O)NC3CCCC3)o2)cc1	0.5	-2.1	-9.0	-1.1	-5.8	-0.8	nt	nt
C=C1CCc2c([nH]c3ccc(OCC(C)C)cc23)C1=O	5.8	-5.9	41.5*	-4.9	5.2	0.9	90.0*	72.5*
CC[C@@H]1CC=C[C@H]2[C@H]1C(=O)N(Cc1ccccc1)[C@H]2c1ccoc1	nt	nt	23.5*	nt	nt	nt	36.7*	34.7*
Cc1cccc(C)c1NC(=O)C(CCc1ccccc1)n1c(=O)c(-c2ccccc2)nc2ccccc21 (configuration not stated)	-2.4	4.0	25.6*	1.9	10.0	0.4	31.2*	13.0*
COc1cc(N2C(=O)C=CC2=O)c(OC)cc1Cl	89.5*	-2.4	38.7*	-3.8	2.1	-1.8	43.9*	104.0*
CN(C)CCCN(C(=O)CCSc1ccccc1)c1nc2cc3c(cc2s1)OCO3	5.4	2.4	26.8*	-3.2	3.6	-0.3	15.2	18.7*
O=c1[nH]c(/C=C/c2cccnc2)c([N+](=O)[O-])c(=O)[nH]1	-0.5	-1.8	39.6*	3.9	-0.3	-0.7	55.5*	41.2*
O=C(NCc1cccnc1)/C(=C/c1ccc(-c2ccc(Cl)cc2)o1)S(=O)(=O)c1ccccc1	7.3	-1.3	79.6*	-4.2	-0.5	-0.9	97.4*	88.1*
CCN(c1ccccc1)S(=O)(=O)c1ccc(NC(=O)c2nc(S(C)(=O)=O)ncc2Cl)cc1	nt	nt	77.5*	nt	nt	nt	89.0*	104.2*
COc1cc2c(cc1OC)C(C(N)=O)NCC2 (configuration not stated)	-2.8	-2.8	9.5	-0.2	1.5	-0.3	nt	nt
Cc1cccc2cc3c(nc12)SC(=NCC1CCCO1)N(Cc1ccco1)C3 (configuration not stated)	nt	nt	26.0*	nt	nt	nt	43.1*	77.0*
COc1ccccc1/C=C/C=N/n1c(-c2ccc(F)cc2)n[nH]c1=S	11.7	-5.0	52.3*	1.3	16.5	4.1	-14.1	-8.3
C/C=C/C(=O)N1CC2(CC(c3cccc(NC(=O)CC)c3)=NO2)C[C@H]1C(N)=O (some centres not stated)	-0.5	-5.0	-7.3	-3.5	-2.2	-1.0	nt	nt
CCCOc1ccc(C(=O)NNC(=S)NC(=O)c2cc(-c3ccc(Cl)cc3)nc3ccccc23)cc1	5.7	1.5	-17.1	0.8	16.2	2.9	nt	nt
